High-throughput results (PubChem)
BoNT-F LC inh: inhibitors of Botulinum neurotoxin F light chain protease. AID 588497. 360,000 tested, 0.22% active. inhibition, % at 10 µM. Multiplex microsphere protease cleavage assay, flow cytometry; in the data active means inhibition above about 35%, passing the limit was not always enough; inconclusive means no clear call, values can overlap the other calls; further: plate controls were buffer without enzyme for full effect and enzyme alone for no effect
BoNT A protease: inhibitors of Botulinum neurotoxin A light chain protease; multiplex microsphere protease substrate cleavage, flow cytometry; inhibition, % at 10 µM; 360,000 tested, 0.17% active; AID 588499; further: plate controls were buffer without enzyme for full effect and enzyme alone for no effect
Bead autofluor: compound fluorescence in toxin protease inhibitor counterscreen | AID 624483 | compound autofluorescence counterscreen, microsphere flow cytometry; hits give high values | fluorescence intensity (no concentration beside the values) | 360,000 tested, 3.1% active; in the data active means fluorescence intensity above about 16000; inconclusive means no clear call, values can overlap the other calls
PriA SSB inh: inhibitors of Klebsiella pneumoniae PriA binding to SSB C-terminal tail; 430,000 tested, 0.6% active; AlphaScreen SSBct-PriA binding, biotinylated peptide; inhibition, % at 33 µM; AID 1272365; in the data active means inhibition mostly above about 37%, no sharp cut-off; inactive means mostly below about 20%;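 further: plate controls were negative control peptide for no effect and reference peptide for full effect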
Anthrax LF inh2: anthrax lethal factor protease inhibition. inhibition, % at 10 µM. multiplex microsphere protease cleavage assay, LF. 360,000 tested, 0.12% active. P15917; further: plate controls were buffer without enzyme for full effect and enzyme alone for no effect
Target sequence (P15917 whole entry, looked up): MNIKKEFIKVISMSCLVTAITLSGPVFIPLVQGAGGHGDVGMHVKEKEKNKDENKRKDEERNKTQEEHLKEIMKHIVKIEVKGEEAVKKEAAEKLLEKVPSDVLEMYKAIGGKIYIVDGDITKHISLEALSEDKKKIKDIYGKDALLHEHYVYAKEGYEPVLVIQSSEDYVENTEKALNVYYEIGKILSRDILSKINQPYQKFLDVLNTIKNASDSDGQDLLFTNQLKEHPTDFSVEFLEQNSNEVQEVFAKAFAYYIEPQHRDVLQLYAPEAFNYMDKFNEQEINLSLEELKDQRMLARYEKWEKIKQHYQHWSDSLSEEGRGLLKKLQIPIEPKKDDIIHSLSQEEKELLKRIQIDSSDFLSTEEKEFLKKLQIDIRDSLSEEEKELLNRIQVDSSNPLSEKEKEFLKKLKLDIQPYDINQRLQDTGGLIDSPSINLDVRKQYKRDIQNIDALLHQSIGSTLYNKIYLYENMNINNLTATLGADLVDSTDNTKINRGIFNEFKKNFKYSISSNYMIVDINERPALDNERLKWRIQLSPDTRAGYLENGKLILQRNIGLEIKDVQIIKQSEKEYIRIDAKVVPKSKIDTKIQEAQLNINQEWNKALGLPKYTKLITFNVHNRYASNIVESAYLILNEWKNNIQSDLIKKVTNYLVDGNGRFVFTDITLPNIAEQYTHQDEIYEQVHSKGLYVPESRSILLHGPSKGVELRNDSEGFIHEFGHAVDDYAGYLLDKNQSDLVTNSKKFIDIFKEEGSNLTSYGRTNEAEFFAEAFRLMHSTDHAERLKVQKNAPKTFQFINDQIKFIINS
The depositor's hits bear a star. Most compounds without a hit are left out; they make up all but 3.1% or so of the library. Unless noted, no stated cut-off is given here; in the data, active means inhibition above about 30%; inconclusive means no clear call, values can overlap the other calls; inactive means below that.

How did O=c1c2cc(-c3cccs3)nn2ccn1Cc1nc(-c2ccc(F)cc2)no1 do in these assays?
PriA SSB inh: -4

Results for O=C(Nc1cc(N2CCCC2)ncn1)c1cccc(C(F)(F)F)c1 ?
PriA SSB inh: 53

What do the screens show for `O=C1/C(=C/c2cccs2)SC(=S)N1c1cc(Cl)cc(Cl)c1`?
PriA SSB inh: -10

What do the screens show for `COc1ccc(-c2csc(NC(=O)c3cccc(S(=O)(=O)N4CCN(C)CC4)c3)n2)cc1`?
BoNT-F LC inh: -2; BoNT A protease: 0; Bead autofluor: 8679; PriA SSB inh: 18; Anthrax LF inh2: -5

What do the screens show for `CCOC(=O)C(C)Sc1cc(CS(=O)(=O)c2ccccc2)nc(-c2ccccc2)n1` (stereo not drawn)?
BoNT-F LC inh: 6; BoNT A protease: inconclusive; Bead autofluor: 20917*; PriA SSB inh: -11; Anthrax LF inh2: -3

What do the screens show for `Cc1ccc(NC(=O)CC2SCCNC2=O)cc1Cl` (stereo not drawn)?
BoNT-F LC inh: -3; BoNT A protease: inconclusive; Bead autofluor: 23686*; PriA SSB inh: -15; Anthrax LF inh2: -4

What do the screens show for `O=C(CCS(=O)(=O)c1cccs1)Nc1ccc(C(=O)NCc2cccs2)cc1`?
BoNT-F LC inh: 0; BoNT A protease: 1; Bead autofluor: 22948*; PriA SSB inh: 2; Anthrax LF inh2: 1

How did CCC(C)Nc1ccc(NC(C)CC)cc1 (stereo not drawn) do in these assays?
BoNT-F LC inh: -89; BoNT A protease: 4; Bead autofluor: 4636; PriA SSB inh: 40*; Anthrax LF inh2: -36

How did CC(=NN1CCN(Cc2ccccc2Cl)CC1)c1ccc([N+](=O)[O-])cc1 do in these assays?
PriA SSB inh: 38*

How did CC(=O)NCC(=O)N1CCC(Oc2cnccn2)C1 (stereo not drawn) do in these assays?
PriA SSB inh: -11

Results for COc1ccc2nc(N(CCCn3ccnc3)C(=O)Cc3ccc(F)cc3)sc2c1 ?
PriA SSB inh: 39*

How did Cc1cc2cc(C=O)c(Cl)nc2cc1C do in these assays?
BoNT-F LC inh: -7; BoNT A protease: -3; Bead autofluor: 17857*; PriA SSB inh: 4; Anthrax LF inh2: -3

How did Cc1c(NC(=O)N2CCCCC2)c(=O)n(-c2ccccc2)n1C do in these assays?
PriA SSB inh: 4

How did CO/N=C/c1ccc(Sc2ccccc2N)c([N+](=O)[O-])c1 do in these assays?
BoNT-F LC inh: -12; BoNT A protease: 1; Bead autofluor: 4239; Anthrax LF inh2: -4

How did COC(=O)c1ccc(C(=O)NCC2CCN(c3cnccn3)CC2)cc1 do in these assays?
PriA SSB inh: 3

What do the screens show for `COc1ccc(NC(=O)NS(=O)(=O)c2ccc(C)cc2)c(OC)c1`?
BoNT-F LC inh: -45; BoNT A protease: 2; Bead autofluor: 9691; PriA SSB inh: 53*; Anthrax LF inh2: -10

Results for C=CCn1c(C)cc(C([O-])=C(C(=S)Nc2ccc(OC(F)F)cc2)[n+]2ccc(N(C)C)cc2)c1C ?
PriA SSB inh: 1

How did Cc1nn(C2CCS(=O)(=O)C2)c(C)c1S(=O)(=O)N1CCc2ccccc2C1 (stereo not drawn) do in these assays?
PriA SSB inh: -4

What do the screens show for `COc1cc2c(C(=O)N3CCN(c4cccc(Cl)c4)CC3)cn(CC(C)C)c(=O)c2cc1OC`?
BoNT-F LC inh: 38*; BoNT A protease: 3; Bead autofluor: 4262; PriA SSB inh: 10; Anthrax LF inh2: 7

What do the screens show for `O=C(Nc1ccc(Cl)cc1)C(c1ccccc1)N(CCO)CCO` (stereo not drawn)?
BoNT-F LC inh: -6; BoNT A protease: -4; Bead autofluor: 20747*; PriA SSB inh: 15; Anthrax LF inh2: -3

What do the screens show for `CC(C)OCCCNC(=O)CCn1c(=O)[nH]c2ccccc2c1=O`?
PriA SSB inh: -15

Results for O=C(CCS(=O)(=O)c1ccccc1)N(Cc1cccnc1)c1nc2cc3c(cc2s1)OCCO3 ?
PriA SSB inh: 6

How did CCS(=O)(=O)NC(C)C(c1cccs1)N1CCN(c2ccc(OC)cc2)CC1 (stereo not drawn) do in these assays?
BoNT-F LC inh: -2; BoNT A protease: 0; Bead autofluor: 5120; PriA SSB inh: 1; Anthrax LF inh2: -8

How did CCCN1CCCc2cc(CCNC(=O)c3cc(OC)cc(OC)c3)ccc21 do in these assays?
PriA SSB inh: 59

Results for O=C1c2ccccc2C(=O)N1CCc1csc2nc(-c3ccccc3)nn12 ?
PriA SSB inh: -10

How did COc1cccc(C=NNC(=O)Cn2nc(C)c([N+](=O)[O-])c2C)c1O do in these assays?
PriA SSB inh: -11

What do the screens show for `CCOc1ccccc1C(=O)NCC[C@H](O)c1ccccc1`?
PriA SSB inh: 43*

Results for CC(C)C(=O)Nc1ccccc1Cc1ccccc1 ?
BoNT-F LC inh: 0; BoNT A protease: 0; Bead autofluor: 3507; PriA SSB inh: -9; Anthrax LF inh2: -3

What do the screens show for `COc1cccc(NC(=O)CC(C)=NNC(=O)C2CCCCC2)c1`?
PriA SSB inh: -3

Results for Cc1cccc2c1OCCC2=NNC(=O)COc1ccccc1Cl ?
PriA SSB inh: -18

How did CC1(C(=O)NC(=S)N(CCC#N)c2ccccc2)CC1(Cl)Cl (stereo not drawn) do in these assays?
BoNT-F LC inh: 4; BoNT A protease: 3; Bead autofluor: 21445*; PriA SSB inh: -5; Anthrax LF inh2: -7

How did COC(=O)C1=C(O)CSC1=Nc1cccc(C(F)(F)F)c1 do in these assays?
BoNT-F LC inh: -2; BoNT A protease: -2; Bead autofluor: 17678*; PriA SSB inh: -20; Anthrax LF inh2: 0

How did CCOC(=O)c1c(C)n(C)c2ccc(OCC(O)CN(CC)CC)cc12 (stereo not drawn) do in these assays?
BoNT-F LC inh: -12; BoNT A protease: 0; Bead autofluor: 5998; PriA SSB inh: -4; Anthrax LF inh2: 3

What do the screens show for `O=C(CCNS(=O)(=O)c1ccc(Cl)cc1)NCc1cccnc1`?
BoNT-F LC inh: -1; BoNT A protease: -1; Bead autofluor: 23127*; PriA SSB inh: -16; Anthrax LF inh2: -3

How did CCC(C)(C(=O)NC1CCCC1)N(Cc1ccco1)C(=O)c1ccc2c(c1)OCO2 (stereo not drawn) do in these assays?
BoNT-F LC inh: -1; BoNT A protease: -2; Bead autofluor: 17659*; PriA SSB inh: 0; Anthrax LF inh2: -4

Results for CCc1nnc(NC(=O)CSc2nnc(C)n2Cc2ccccc2)s1 ?
BoNT-F LC inh: -7; BoNT A protease: -1; Bead autofluor: 6940; PriA SSB inh: -3; Anthrax LF inh2: -8

How did O=C1CSC(c2ccccn2)N1c1ccccc1 (stereo not drawn) do in these assays?
BoNT-F LC inh: 6; BoNT A protease: 2; Bead autofluor: 21482*; PriA SSB inh: -27; Anthrax LF inh2: 0

What do the screens show for `CCOC(=O)CNC(=O)C1(c2ccccc2)CCCC1`?
BoNT-F LC inh: -4; BoNT A protease: -1; Bead autofluor: 16511*; PriA SSB inh: -4; Anthrax LF inh2: 1

How did CCOc1cc(NC(=S)Nc2ccccc2OC)c(OCC)cc1NC(=O)c1ccccc1C do in these assays?
BoNT-F LC inh: -2; BoNT A protease: 1; Bead autofluor: 16184*; PriA SSB inh: 2; Anthrax LF inh2: -5

How did O=C(OCc1ccccc1Cl)c1cccnc1Cl do in these assays?
BoNT-F LC inh: -2; BoNT A protease: -3; Bead autofluor: 21281*; PriA SSB inh: -57; Anthrax LF inh2: -3
